# CHX counter: Cycloheximide Counterscreen for Small Molecule Inhibitors of Shiga Toxin; max response, %; cell reporter, cycloheximide protein synthesis inhibition counterscreen; actives 12% (n = 300,000); in the data active = max response mostly above about 13%, no sharp cut-off; inactive = mostly below about 14%; note: read at 38.3 µM for the half of the compounds with a filed dose; 0% is about no effect
# VACV mCherry inh: qHTS for Stage-Specific Inhibitors of Vaccinia Orthopoxvirus: mCherry Reporter Primary qHTS; actives 0.63% (n = 310,000); Potency, µM (top dose mostly 36.5 µM), for the others: at the highest dose activity change, negative = inhibition, usual class: inhibitors; Vaccinia virus mCherry reporter infection, fluorescence; calls by dose curve; tested in A549 cells; note: potency is the fitted concentration of half-maximal effect; % is set by controls: 0 for no effect and ±100 for the full control effect; nearly all actives have a fitted effect of over 35% in size
# Shiga toxin inh: A qHTS for Small Molecule Inhibitors of Shiga Toxin; Vero cells, Shiga toxin protein synthesis inhibition reporter; actives 9.2% (n = 290,000); inhibition, % at 38.7 µM; in the data active = inhibition mostly above about 28%, no sharp cut-off; inactive = mostly below about 43%; note: 0% is about no effect
# LASV entry inh: qHTS for Inhibitors of binding or entry into cells for Lassa Virus | Lassa virus pseudotype entry inhibition, cell reporter | Potency, µM (doses to about 37.9 µM), for the others: top-dose activity change, negative = inhibition, hits mostly inhibitors | actives 1.2% (n = 300,000) | AID 540256, 2011; calls by dose curve; tested in HEK293 cells; note: potency is the fitted concentration of half-maximal effect; % is set by controls: 0 for no effect and ±100 for the full control effect; nearly all actives have a fitted effect of over 50% in size
# Marburg entry inh: qHTS for inhibitors of binding or entry into cells for Marburg Virus. Marburg virus pseudotyped entry inhibition, cell reporter. Potency, µM (titrated, usually from 37.8 µM), inactives show at the top dose activity change, negative = inhibition, usual class: inhibitors. actives 1.8% (n = 300,000); calls by dose curve; tested in HEK293 cells; note: potency is the fitted concentration of half-maximal effect; % is set by controls: 0 for no effect and ±100 for the full control effect
# VACV Venus inh: qHTS for Stage-Specific Inhibitors of Vaccinia Orthopoxvirus: Venus Reporter Primary qHTS | Vaccinia virus Venus reporter expression, fluorescence | Potency, µM (titrated, usually from 36.5 µM), inactives show at the top dose activity change, negative = inhibition, hits mostly inhibitors | actives 0.46% (n = 330,000) | AID 720580, 2013; calls by dose curve; tested in A549 cells; note: potency is the fitted concentration of half-maximal effect; % is set by controls: 0 for no effect and ±100 for the full control effect; nearly all actives have a fitted effect of over 30% in size
# An asterisk follows results filed as active; i = inactive; ? = inconclusive; nt = not tested or not shown; [ ] = dose if it differs, or a comment. Many of the other results were omitted from the sample, so hits are more common in it than they were.
SMILES,CHX counter,VACV mCherry inh,Shiga toxin inh,LASV entry inh,Marburg entry inh,VACV Venus inh
CCCCC(CC)c1nnc(NC(=O)c2cccs2)s1 (stereo unspecified),1.5,2.6%,15.2,nt,nt,-8.5%
COC(=O)C1=C(C(=O)OC)[C@@H]2Nc3ccccc3[C@@]23C[C@@H](C(=O)OC)N(C(=O)NC(C)(C)C)C3=N1,nt,nt,nt,nt,1.5%[14.2 µM],nt
COc1ccccc1C(=O)Nc1ccnn1C1CCN(C(=O)C2CCOC2)CC1 (stereo unspecified),12.9*,-15.9%[7.34 µM],31.8,nt,nt,-1.0%[7.34 µM]
O=C(Nc1ccccc1C(F)(F)F)c1cc(-c2ccc3c(c2)OCCO3)on1,nt,-11.1%,nt,6.1%[46.1 µM],?,0.6%
CCO[C@H]1OC(C(=O)NCc2ccccc2)=C[C@@H](C(C)(C)C)[C@@H]1CCCO,nt,i,nt,nt,nt,-14.0%
Cc1[nH]c2ccccc2c1/C=N/NC(=O)CNC(=O)c1ccco1,-2.0,i,-27.2,8.0%,-2.5%,-14.3%
C/C(=N/NS(=O)(=O)c1ccc(C)cc1C)c1c[nH]c2ccccc12,-1.3,5.01µM*,-10.6,?,?,-24.0%
CSC1SCC2C(=O)N(C)C(C(C)C)C(=O)OCC(NC(=O)c3cnc4ccccc4n3)C(=O)NC(C)C(=O)N(C)C1C(=O)N(C)C(C(C)C)C(=O)OCC(NC(=O)c1cnc3ccccc3n1)C(=O)NC(C)C(=O)N2C (stereo unspecified),nt,?,nt,?,?,0.0035µM*
COc1ccc(CCCC(=O)NCCc2ccccc2)c(C)c1,0.9,nt,13.4,nt,nt,nt
CS(=O)(=O)N1CCc2cc(C(=O)Nc3ccc(Cl)cc3)ccc21,16.8*,i,13.0,-24.4%[46.1 µM],?,-20.3%
O=C(c1ccco1)N1N=C(c2ccc(Br)cc2)CC1(O)C(F)(F)F (stereo unspecified),-1.1,-10.9%,-2.6,?,10µM*,-25.9%
CCOc1ccccc1N1CC(C(=O)Nc2ccccc2CC)CC1=O (stereo unspecified),-2.5,i,-3.9,?,?,0.0%
COC(=O)[C@]1(CC=Cc2ccccc2)C=C[C@@H](C)[C@H](c2ccccc2Br)N1C(=O)C(F)(F)F,nt,nt,nt,nt,12.9%[14.2 µM],nt
CCOc1ccc(CCNC(=O)CCSCc2ccc(Cl)cc2)cc1OCC,nt,-10.5%,nt,6.7%[46.1 µM],nt,-4.8%
Cc1ccc(C(=O)N(Cc2cc3ccc(F)cc3nc2N2CCC(O)CC2)CC2CCCO2)cc1 (stereo unspecified),nt,-16.9%,nt,nt,nt,-6.6%
COc1cccc(C2=NOC(C(=O)NCc3cccs3)C2)c1 (stereo unspecified),25.6*,nt,53.7*,-22.3%,?,nt
CC(C)(C)c1ccc(C(=O)c2c[nH]c(C(=O)NCCCn3ccnc3)c2)cc1,0.5,nt,2.4,-1.5%,-6.3%,nt
COc1ccc(C(CCNCc2ccc(N(C)C)cc2)c2ccccc2OC)cc1 (stereo unspecified),-3.3,?,0.9,15.8µM*,?,-25.9%
CC(C)(C)n1[nH]c2c3c(ccc2c1=O)C(=O)c1ccccc1C3=O,24.2*,nt,44.2,?,?,nt
CCn1cc(/C=N/NC(=O)c2ccc3c(c2)OCO3)c(C)n1,16.2*,-4.6%,47.8,?,8.7%,-3.3%
CC(C)c1cc(C(=O)N2CCCC(N3CCN(c4ccc(F)cc4)CC3)C2)n(C)n1 (stereo unspecified),-2.2,nt,-2.6,nt,nt,nt
CCOC(=O)c1cn2nc(Oc3ccccc3)ccc2n1,71.5*,i,92.7*,?,?,-16.1%
CN(CCc1ccccn1)Cc1ccc(Cl)c(Cl)c1,7.3,-13.4%,14.8,17.8%[46.1 µM],2.7%[46.1 µM],2.6%
CCc1ccc(-c2nc(CS(=O)CC(=O)O)c(C)o2)cc1 (stereo unspecified),46.0*,-6.2%,52.9*,nt,nt,-13.9%
O=C(CCc1ccccc1)Nc1ccc2c(c1)C(=O)OC2,10.4*,-18.0%,28.9,?,-6.9%,-3.1%
SMILES,CHX counter,VACV mCherry inh,Shiga toxin inh,LASV entry inh,Marburg entry inh,VACV Venus inh
CCN1CCN(C(=O)/C=C/c2c(F)cccc2Cl)CC1,10.1,-15.6%,14.9*,-2.4%,?,-8.0%
O=C(NCc1ccc(F)cc1)C(=O)NCC(c1cccs1)S(=O)(=O)c1cccs1 (stereo unspecified),nt,-14.3%,nt,-5.1%[46.1 µM],nt,3.1%
O=C(Nc1cnc2ccccc2c1)c1cccc(-n2cnnn2)c1,87.7*,nt,163.8*,?,12.0%,nt
O=c1[nH]c2ccc(NC(=S)Nc3ccc(Cl)cc3)cc2[nH]1,-3.6,-12.9%,-2.1,-3.9%,-8.1%,-21.2%
COc1ccc(C2=CC(c3ccc(N(C)C)cc3)n3nnnc3N2)cc1 (stereo unspecified),nt,-1.6%,nt,-2.2%[46.1 µM],nt,8.1%
O=C(Nc1ccc2c(c1)OCCO2)C1CCN(C(=O)c2ccccc2)CC1,20.5*,i,105.7*,6.2%,0.8%,-8.3%
CC(=O)Nc1ccc(S(=O)(=O)N2CCC(C(=O)NCCc3c[nH]c4ccccc34)CC2)cc1,-1.6,nt,-5.4,nt,nt,nt
Cc1cc(C)c2oc(C(=O)Nc3ccc(S(=O)(=O)N4CCCCC4)cc3)cc(=O)c2c1,nt,-2.1%,nt,2.6%[46.1 µM],16.6%[46.1 µM],-4.8%
Clc1ccc(Nc2nc(Nc3ccc(Cl)cc3)nc(N3CCOCC3)n2)cc1,nt,15.7%,nt,nt,nt,-21.8%
CN(CCO)C(=O)c1cn(C2CCCN(Cc3ccc4ccccc4c3)C2)nn1 (stereo unspecified),nt,i,nt,nt,nt,-11.7%
CCCn1c(SCC(O)c2cccc(OC)c2)nc2ccccc21 (stereo unspecified),nt,-10.8%,nt,-6.1%[46.1 µM],2.8%[46.1 µM],-9.0%
CN(C)CCCN1c2ccccc2Sc2ccccc21,-3.1,?,-14.0,?,18.3µM*,-23.9%
O=C(NC1CCCCC1)C1Cc2ccccc2CN1S(=O)(=O)c1ccc(F)cc1 (stereo unspecified),-0.1,-14.9%,3.7,-14.7%,-12.9%,-0.2%
Cc1ccccc1C(=O)Nc1cccc(C(=O)N/N=C/c2ccccn2)c1,11.6*,?,26.0,11.4%,16.3%[46.1 µM],-10.9%
O=C(COC(=O)c1cc(S(=O)(=O)N2CCOCC2)ccc1Cl)Nc1ccccc1Cl,nt,-12.8%,nt,4.7%,?,-11.1%
COc1cc(/C=N/NC(=O)c2cc(-c3ccccc3)nc3ccccc23)ccc1O,23.5*,-23.8%,45.2*,?,?,-6.0%
Cc1cn([C@H]2C[C@H](O)[C@@H](CNCc3ccc(F)c(N4CCOCC4)c3)O2)c(=O)[nH]c1=O,nt,-1.8%,nt,nt,nt,-8.3%
COc1ccc(OC)c(NC(=O)c2cc3ccccc3o2)c1,27.0*,-18.0%,93.1,3.9%,-10.6%[46.1 µM],-7.5%
COCCCn1cnc2oc3nc4ccccc4nc3c2c1=O,37.1*,nt,98.1*,-17.3%,?,5.1%
CCc1c(C(=O)NNC(=O)Nc2ccc3c(c2)OCO3)csc1C,38.3*,i,20.2,15.3%,25.6%,-5.3%
CCc1sc(C(=O)Nc2nc(C)cs2)cc1C,26.5*,-11.6%,76.1*,nt,?,4.3%

# Screens: PubChem BioAssay, National Center for Advancing Translational Sciences (NCATS)
